Assay results reported in PubChem BioAssay (EPA / NIEHS).
Inconclusive results are not listed. Active and inactive are the calls of the source. The calls were made as follows: active = hit-call score of the fitted dose curve at least 0.9, where 1 is the maximum; inconclusive = response in the unintended direction; inactive = score below 0.9.

How the values were obtained:
[1] = TOX21_p53_BLA_p2_viability: Viability Assessment in the Tox21 HCT-116 p53 Agonism Beta-lactamase Assay, Phase 2 (AID 2283591);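 also: compound exposure lasted 16 h at 37 °C; actives lower the ATP signal meaning cytotoxicity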
In short: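 Cytotoxicity readout: CellTiter-Glo ATP luminescence, 30 min at room temperature, after the beta-lactamase read. Cells were HCT116 exposed 16 h at 37C to compounds pin-transferred at 217-fold dilution from DMSO stocks.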

[2] = biological target: Cellular tumor antigen p53 (Homo sapiens) (UniProt P04637); test: TOX21_p53_BLA_p2_ratio: Tox21 HCT-116 p53 Agonism Beta-lactamase Assay, Ratio, Phase 2 (AID 2283592)
In short: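 In this cell-based reporter format, HCT116 cells were dosed with chemicals delivered from DMSO by 217-fold dilution and incubated 16 h at 37C. Emission at 460 and 530 nm after 2 h CCF4-AM loading provided the ratio, fitted upward versus DMSO.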

[3] = TOX21_p53_BLA_p3_viability: Viability Assessment in the Tox21 HCT-116 p53 Agonism Beta-lactamase Assay, Phase 3 (AID 2283593);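 also: cells exposed to compound for 16 h before reading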
In short: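 Cellular ATP was quantified by CellTiter-Glo luminescence, read after 30 min at room temperature. Beforehand, HCT116 cells (4000/well) received compound 5 h post-seeding, 217-fold diluted from DMSO, then incubated 16 h at 37C.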

[4] = biological target: Cellular tumor antigen p53 (Homo sapiens) (UniProt P04637); test: TOX21_p53_BLA_p3_ratio: Tox21 HCT-116 p53 Agonism Beta-lactamase Assay, Ratio, Phase 3 (AID 2283596)
In short: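 HCT116 p53-bla cells (4000/well) given compound in DMSO (217-fold dilution) after 5 h, incubated 16 h at 37C. CCF4-AM substrate 2 h at room temperature; 460/530 nm emission ratio, gain fitted against DMSO.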

[5] = TOX21_p53_BLA_p4_viability: Viability Assessment in the Tox21 HCT-116 p53 Agonism Beta-lactamase Assay, Phase 4 (AID 2283597);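 also: hits lower the luminescence signal meaning cytotoxicity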
In short: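 We seeded HCT116 p53 reporter cells at 4000/well and waited 5 h. We then added compounds in DMSO at a 217-fold dilution and incubated for 16 h. Viability was read as CellTiter-Glo luminescence after 30 min at RT.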

[6] = biological target: Cellular tumor antigen p53 (Homo sapiens) (UniProt P04637); test: TOX21_p53_BLA_p5_ratio: Tox21 HCT-116 p53 Agonism Beta-lactamase Assay, Ratio, Phase 5 (AID 2283599)
In short: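 Beta-lactamase reporter ratio (blue 460 nm over green 530 nm, 405 nm excitation) after 2 h CCF4-AM loading, in HCT-116 cells exposed 16 h at 37 C to compounds pinned at 217-fold dilution. Increases relative to DMSO baseline scored.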

[7] = biological target: Cellular tumor antigen p53 (Homo sapiens) (UniProt P04637); test: TOX21_p53_BLA_p4_ratio: Tox21 HCT-116 p53 Agonism Beta-lactamase Assay, Ratio, Phase 4 (AID 2283601)
In short: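 Signal is the blue/green (460nm/530nm) ratio of cleaved versus uncleaved CCF4-AM substrate, read after 2 h substrate loading. Cells were HCT116 carrying the p53-responsive beta-lactamase reporter, dosed 16 h at 37C, 5% CO2; CellTiter-Glo measured in parallel.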

[8] = TOX21_p53_BLA_p5_viability: Viability Assessment in the Tox21 HCT-116 p53 Agonism Beta-lactamase Assay, Phase 5 (AID 2283600)
In short: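 Compounds, pinned from DMSO at 217-fold dilution, were left on the cells for 16 h. The viability endpoint was ATP content measured by CellTiter-Glo luminescence, where falling signal reflects cytotoxicity.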

Measured: outcome

Cellular tumor antigen p53 (Homo sapiens), sequence (P04637 whole entry, looked up): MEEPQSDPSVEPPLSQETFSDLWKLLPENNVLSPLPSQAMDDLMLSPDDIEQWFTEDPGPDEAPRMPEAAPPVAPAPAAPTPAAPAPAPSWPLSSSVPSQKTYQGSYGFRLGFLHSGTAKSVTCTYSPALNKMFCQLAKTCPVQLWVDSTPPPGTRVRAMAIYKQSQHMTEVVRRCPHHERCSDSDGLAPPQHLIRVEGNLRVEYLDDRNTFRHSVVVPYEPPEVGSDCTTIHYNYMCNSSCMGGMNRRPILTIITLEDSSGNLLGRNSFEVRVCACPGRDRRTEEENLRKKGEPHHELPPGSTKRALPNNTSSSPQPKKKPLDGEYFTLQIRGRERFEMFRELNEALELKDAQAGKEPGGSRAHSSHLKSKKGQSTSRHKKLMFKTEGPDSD

ClC(Cl)(Cl)Cl
not listed: [8]
inactive: all other assays above

CCCCC#N
not listed: [6]
inactive: all other assays above

O=NN1CCN(N=O)CC1
not listed: [6]
inactive: all other assays above

Oc1ccc(Cl)c(Cl)c1
not listed: [6]
inactive: all other assays above

CC(C)OC(=O)Cc1ccccc1
not listed: [8]
inactive: all other assays above

O=C(Cl)CCl
not listed: [5] | [8]
inactive: all other assays above

NC(=O)CI
not listed: [5] | [8]
inactive: all other assays above

COc1ccc2c3c1O[C@H]1[C@@H](O)C=C[C@H]4[C@@H](C2)NCC[C@@]341
not listed: [5]
inactive: all other assays above

CC(C)(C)NCC(O)c1ccccc1Cl (stereo not drawn)
not listed: [5]
inactive: all other assays above

C[C@@H](CO)NC(=O)[C@@H]1C=C2c3cccc4[nH]cc(c34)C[C@H]2N(C)C1
not listed: [5]
inactive: all other assays above
